High-throughput results (PubChem)
Pf growth 96h: Primary qHTS for delayed death inhibitors of the malarial parasite plastid, 96 hour incubation | 6.9% of 320,000 active | Potency, µM (titrated, usually from 28.7 µM), actives largely listed as inhibitors | AID 504834, 2011 | P. falciparum luciferase reporter growth, 96 h
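Plates of compound plus infected erythrocytes (2% hematocrit, 0.05% parasitemia final) incubate 96 hours, 37 C, 5% CO2. Detection reagent added; reduced luminescence from the parasites' luciferase reporter flags inhibition.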
HCV inhibitor: qHTS Assay for Inhibitors of Hepatitis C Virus (HCV) | Huh7.5.1 HCVcc-Cre infection, luciferase reporter, 44 h | Potency, µM (top dose mostly 41.8 µM), usual class: inhibitors | 3.4% of 340,000 active | AID 651820, 2012
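1,000 cells/well; 4 h culture; + compound; + HCVcc-Cre (~0.5 moi); 44 h; luciferase substrate, RT 15 min; read 15 sec.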
Shiga inhibitor: A qHTS for Small Molecule Inhibitors of Shiga Toxin; Vero cells, Shiga toxin protein synthesis inhibition reporter; inhibition, % at 38.7 µM; 9.2% of 290,000 active; AID 2315, 2010; in the data active means inhibition mostly above about 28%, no sharp cut-off; inactive means mostly below about 43%
Pf growth 48h: Primary qHTS for delayed death inhibitors of the malarial parasite plastid, 48 hour incubation. Potency, µM (series often up to 28.7 µM), hits mostly inhibitors. 5.9% of 310,000 active. P. falciparum luciferase growth in erythrocytes, 48 h
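Erythrocytes infected with P. falciparum carrying an integrated firefly luciferase reporter (2% hematocrit, 0.1% parasitemia final) were exposed to compounds in RPMI 1640 with 0.5% Albumax at 37 C, 5% CO2. Growth inhibition was scored as reduced luminescence.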
HCMV inh: qHTS Assay for inhibitors of the human cytomegalovirus (HCMV); HFF cells, HCMV-luciferase reporter, 72 h; active compounds read low; activity change, negative = inhibition, % at 57.5 µM; 4.5% of 410,000 active; in the data active means activity change below about -60%; inconclusive means no clear call, values can overlap the other calls; inactive means above about -39%
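Cell-based, HFFs, 1000 cells/well, 16 h 37C; cpds in DMSO + HCMV-luc, MOI 1 PFU/cell; 72 h 37C; OneGlo luminescence after 5 min RT; norm. to buffer vs Salinomycin 10uM.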
Cycloheximide cs: Cycloheximide Counterscreen for Small Molecule Inhibitors of Shiga Toxin; cell reporter, cycloheximide protein synthesis inhibition counterscreen; max response, %; 12% of 300,000 active; in the data active means max response mostly above about 13%, no sharp cut-off; inactive means mostly below about 14%; further: read at 38.3 µM for the half of the compounds with a filed dose
Large screens that a line does not name were inactive. The list is not random: actives were taken first. Their share in the collection is about 21%. Unless noted, the call rests on the fitted dose curve; in most records, active means well fitted inhibition curve with a large enough effect; inconclusive means small, poorly fitted or top-dose-only effect, or another doubt; inactive means no such curve, though single readings can be large or run the other way.

N/C(=N\OC(=O)CCC1CCCC1)c1ccncc1	Pf growth 96h inconclusive, Cycloheximide cs 19.7
COc1ccc(CCNC(=O)CCOc2ccc(C(C)(C)C)cc2)cc1OC	none (no result: Pf growth 96h, Shiga inhibitor, Pf growth 48h, Cycloheximide cs)
Cc1nc2ccc(NC(=O)Cc3ccccc3F)cc2s1	Shiga inhibitor 103, Cycloheximide cs 58
O=C(/C=C\Nc1cccc(F)c1)c1cccs1	Shiga inhibitor 42, Cycloheximide cs 40
C(=NOCc1ccccc1)c1cccnc1	none (no result: Pf growth 96h, Shiga inhibitor, Pf growth 48h, Cycloheximide cs)
O=S1c2ccccc2-c2ccccc21	none (no result: Pf growth 96h, HCV inhibitor, Shiga inhibitor, Pf growth 48h, Cycloheximide cs)
CCC1(c2ccc(F)cc2)NC(=O)N(CC(=O)N2CCc3ccccc32)C1=O (stereo not given)	Pf growth 96h 10µM, Pf growth 48h 12µM (no result: Shiga inhibitor, Cycloheximide cs)
CCOc1ccc(C(=O)NCCS(=O)(=O)N2CCN(c3ccccc3F)CC2)cc1OCC	none (no result: Pf growth 96h, HCV inhibitor, Shiga inhibitor, Pf growth 48h, Cycloheximide cs)
CCCN1CCC(=O)N(C(CSc2ccc(Br)cc2)Cc2ccccc2)CC1 (stereo not given)	none (no result: Pf growth 96h, HCV inhibitor, Pf growth 48h, HCMV inh)
COc1cc(OC)cc(-c2c(C#Cc3ccsc3)c3cc(-c4cccc5[nH]ccc45)ccc3n2C)c1	Pf growth 96h 3.3µM, Pf growth 48h 12µM (no result: Shiga inhibitor, Cycloheximide cs)
COCCCN1C(=O)c2[nH]nc(-c3ccccc3O)c2C1c1cccc(Cl)c1 (stereo not given)	Pf growth 96h 7.38µM, HCV inhibitor inconclusive, Pf growth 48h 9.28µM
Cc1ccccc1/C(N)=N/OC(=O)N1c2ccccc2Sc2ccccc21	Pf growth 96h 10.4µM, Pf growth 48h inconclusive
O=C(O)c1cccc(N2C(=O)c3cc([N+](=O)[O-])cc4cc([N+](=O)[O-])cc(c34)C2=O)c1	HCV inhibitor inconclusive, Pf growth 48h inconclusive
COc1cccc(CNCCSc2nnnn2-c2ccccc2)c1OC	none (no result: Pf growth 96h, HCV inhibitor, Shiga inhibitor, Pf growth 48h, Cycloheximide cs)
O=C(O)c1ccc2c(c1)C(=O)N(NC(=O)c1ccccc1)C2=O	Shiga inhibitor 61, Cycloheximide cs 31
Cc1ccc2c(c1)nnn2C1CCN(CC(=O)N2c3ccccc3CC2C)CC1 (stereo not given)	Pf growth 48h inconclusive, HCMV inh -76.1
S=C(Nc1cccc2ccccc12)NN1CCCCCC1	HCMV inh -63 (no result: Pf growth 96h, Shiga inhibitor, Pf growth 48h, Cycloheximide cs)
Cc1ccc(NC(=O)/C=C\C(=O)N(c2ccc(C(C)C)cc2)C(C(=O)NCc2ccco2)c2ccc(Cl)cc2)cc1 (stereo not given)	HCMV inh -76 (no result: Pf growth 96h, HCV inhibitor, Shiga inhibitor, Pf growth 48h, Cycloheximide cs)
COc1ccc(F)cc1CN1CCN(c2cc(C)nc3c4c(C)cc(C)nc4nn23)CC1	Pf growth 96h inconclusive, Pf growth 48h 15µM (no result: HCV inhibitor, HCMV inh)
CN1C(=O)C(O)(CC(=O)c2ccccc2O)c2cc(Br)ccc21 (stereo not given)	Pf growth 96h 1.2µM, Pf growth 48h inconclusive
Cc1ccc(/C=C/C(=O)NCc2cccs2)o1	Shiga inhibitor 91, Cycloheximide cs 18
CC1CCCC(C)N1CCCNC(=O)c1cc2c(s1)-c1ccccc1OC2 (stereo not given)	HCV inhibitor inconclusive, Pf growth 48h inconclusive
Cc1ccccc1OCC(=O)Nc1ccc2c(c1)C(=O)c1ccccc1C2=O	Shiga inhibitor 38, Cycloheximide cs 23
Cc1ccc2c(c1)nnn2C1CCN(CC(=O)N(c2ccccc2)c2ccccc2)CC1	Pf growth 96h 11.7µM, HCV inhibitor inconclusive, Pf growth 48h 6.57µM, HCMV inh -69.9
O=C(O)c1ccc(OCCOc2ccccc2)cc1	none
COc1cc(NCc2ccccc2)c2ncn(C(C)C)c2c1	Pf growth 96h inconclusive, HCV inhibitor 10µM, Pf growth 48h inconclusive (no result: Shiga inhibitor, Cycloheximide cs)
Cc1ccc(C(=O)Nc2ccccc2N2CCCCC2)cc1S(=O)(=O)N1CCOCC1	HCV inhibitor inconclusive (no result: Pf growth 96h, Shiga inhibitor, Pf growth 48h, Cycloheximide cs)
CCOC(=O)C1CCCN(C(=O)Cc2ccc(C)cc2)C1 (stereo not given)	none (no result: Pf growth 48h)
Cc1ccc(/C=C(\C#N)c2nc(-c3ccc(-c4ccccc4)cc3)cs2)cc1	none (no result: Pf growth 96h, HCV inhibitor, Shiga inhibitor, Pf growth 48h, Cycloheximide cs)
O=C(NC1CCN(Cc2ccccc2Cl)CC1)c1ccccc1	Pf growth 96h inconclusive, Pf growth 48h inconclusive
CCOC(=O)N1CCc2c(sc3c2c(=O)n(Cc2ccccc2)c(=O)n3Cc2ccccc2Cl)C1	none (no result: Pf growth 96h, HCV inhibitor, Shiga inhibitor, Pf growth 48h, Cycloheximide cs)
CCCN(CCC)c1cc(=O)nc2ccccn12	none (no result: Pf growth 96h, HCV inhibitor, Shiga inhibitor, Pf growth 48h, Cycloheximide cs)
Cn1c(-c2ccccc2)cnc1NCc1cc(Cl)ccc1O	Pf growth 48h 12µM, Cycloheximide cs 17
CC(C)(C)NC(=O)C(c1ccncc1)N(Cc1cccs1)C(=O)Cn1nnc(-c2ccc(F)cc2)n1 (stereo not given)	Pf growth 96h inconclusive, HCV inhibitor inconclusive, Pf growth 48h inconclusive
CCN(CC)c1ccc2nc3c4ccccc4c(=O)cc-3oc2c1	Shiga inhibitor 65, Cycloheximide cs 52
Cc1csc(NC(=O)c2cccs2)n1	Shiga inhibitor 100, Cycloheximide cs 55 (no result: Pf growth 96h)
Nc1c(-c2ccc3c(c2)OCCO3)oc2ccccc2c1=O	Shiga inhibitor 70, Cycloheximide cs 33
Cc1ccc(S(=O)(=O)N2CCC(C(=O)N3CCCC3C(=O)N[C@@H](CC(C)C)C(=O)NCC(N)=O)CC2)cc1 (stereo not given in full)	Pf growth 96h 6.6µM, HCV inhibitor 1µM, Pf growth 48h inconclusive
Cc1nnc(NC(=O)CCC(=O)NCc2cccs2)s1	none
O=C(NC(=S)Nc1ccc2oc(=O)ccc2c1)c1ccco1	Shiga inhibitor 53, Cycloheximide cs 19
COc1cccc(CNc2nc3cc(-c4cnn(Cc5ccccc5)c4)sc3c(=O)n2C)c1	HCMV inh -82.1 (no result: Pf growth 96h, HCV inhibitor, Shiga inhibitor, Pf growth 48h, Cycloheximide cs)
c1ccc(-c2ncc(-c3ccn[nH]3)s2)cc1	Shiga inhibitor 93, Cycloheximide cs 46
Cc1c(Cl)cccc1NC(=O)CCS(=O)(=O)c1ccc2c(c1)CC(=O)N2C	none (no result: Pf growth 96h, HCV inhibitor, Shiga inhibitor, Pf growth 48h, Cycloheximide cs)
CN1CCc2c(sc(NC(=O)c3ccc4ccccc4c3)c2C(N)=O)C1	Pf growth 96h inconclusive, Shiga inhibitor 92, Cycloheximide cs 49 (no result: HCV inhibitor, HCMV inh)
CCc1ccccc1NC(=S)N(CCCN1CCOCC1)Cc1ccccn1	none
